The supplement of paper PMC10600219
Structures can show the parent of a compound that is named as a salt. Over roughly 2,800 compounds, “cell viability relative to vehicle” has its median near 0.98; the lowest 2% begin near 0.45. The full list was thinned out, with the lowest values kept by preference.

These molecules were tested on NCI-H2228 alectinib-DTP (assay: cell viability relative to vehicle (fraction of vehicle); NCI-H2228 is an ALK-positive lung cancer line and DTP means drug-tolerant persister; higher = less growth inhibition). Conditions: 100 nM; treatment time 6 days.
In short: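 Each value is viability relative to vehicle-treated cells, measured as ATP with the CellTiter-Glo 3D Cell Viability Assay. Parental NCI-H2228 cells and drug-tolerant persisters (1000 nM targeted drug, 13 days) in 384-well plates received the 3114-agent TargetMol anti-cancer compound library at 100 nM, or DMSO, and were read 6 days later.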
`CC(C)[C@]12O[C@H]1[C@@H]1O[C@]13[C@]1(O[C@H]1C[C@H]1C4=C(CC[C@@]13C)C(=O)OC4)[C@@H]2O` [Triptolide] was tested, and the cell viability was 0.133. Work on `CCCC(C)(C)c1ccc2c(c1)OC(C)(C)[C@@H]1CC=C(C)C[C@@H]21` yielded a cell viability of 0.862. In the case of `Cc1ccc(/N=C/N(C)/C=N/c2ccc(C)cc2C)c(C)c1` [Amitraz], the cell viability is reported as 0.902. `COc1ccc2c(c[n+](C)c3c4cc5c(cc4ccc23)OCO5)c1OC` [Chelerythrine chloride] gave a cell viability of 1.04. Molecule `COc1ccc2c(c[n+](C)c3c4cc5c(cc4ccc23)OCO5)c1OC` [Chelerythrine] has a cell viability of 1.03. For `CC(=O)O[C@H]1C(=O)[C@@]2(C)[C@H]([C@H](OC(=O)c3ccccc3)[C@]3(O)C[C@H](O)C(C)=C1C3(C)C)[C@]1(OC(C)=O)CO[C@@H]1C[C@@H]2O` [Baccatin III], the cell viability was 1. In the case of `C/C(=C\c1csc(C)n1)[C@@H]1C[C@@H]2O[C@]2(C)CCC[C@H](C)[C@H](O)[C@@H](C)C(=O)C(C)(C)[C@@H](O)CC(=O)O1` [Epothilone B], the cell viability is reported as 0.433. `C/C(=C\c1csc(C)n1)[C@@H]1C[C@@H]2O[C@@H]2CCC[C@H](C)[C@H](O)[C@@H](C)C(=O)C(C)(C)[C@@H](O)CC(=O)O1` [Epothilone A] was tested, and the cell viability was 0.529. `C[C@@H]1C(=O)O[C@H]2[C@H](O)[C@@]34O[C@@H]5OC(=O)[C@H](O)[C@@]56[C@H](C(C)(C)C)[C@H](O)C(OC3=O)[C@]64[C@@]12O` (stereo partly specified) [Ginkgolide C] was tested, and the cell viability was 0.969. For `C/C=C/c1cc(OC)c(OC)cc1OC` [alpha-Asarone], the cell viability was 0.92. `NC[C@H](CC(=O)O)c1ccc(Cl)cc1` [(R)-baclofen] showed a cell viability of 1.07. For `NCCc1c[nH]c2ccccc12` [Tryptamine], the cell viability was 1.12. With `NCCCNCCCN` [Bis(3-aminopropyl)amine] the cell viability was 0.833. Molecule `CCC(C)C(=O)O[C@@H]1[C@@H](OC(C)=O)[C@]2(C)[C@H](C(C)=O)CC[C@@]23O[C@]32CC[C@H]3C[C@@H](O[C@H]4C[C@@H](OC)[C@H](O[C@@H]5O[C@H](C)[C@@H](O)[C@@H](OC)[C@H]5O)[C@@H](C)O4)CC[C@]3(C)[C@@H]12` (stereo partly specified) [Tenacissoside H] has a cell viability of 1.14. Work on `CC(=O)O[C@H]1C[C@H](O[C@H]2[C@@H](O)C[C@H](O[C@H]3[C@@H](O)C[C@H](O[C@H]4CC[C@@]5(C)[C@H](CC[C@@H]6[C@@H]5C[C@@H](O)[C@]5(C)[C@@H](C7=CC(=O)OC7)CC[C@]65O)C4)O[C@@H]3C)O[C@@H]2C)O[C@H](C)[C@H]1O[C@@H]1O[C@H](CO)[C@@H](O)[C@H](O)[C@H]1O` [Lanatoside C] yielded a cell viability of 0.49. Work on `CO[C@H]1C[C@H](O[C@H]2CC[C@]3(C)[C@H]4CC[C@]5(C)[C@@H](C6=CC(=O)OC6)CC[C@]5(O)[C@@H]4CC[C@]3(O)C2)O[C@H](C)[C@H]1O[C@@H]1O[C@H](CO)[C@@H](O)[C@H](O)[C@H]1O` [Periplocin] yielded a cell viability of 0.443. With `NCC(CC(=O)O)c1ccccc1` (stereo unspecified) [Phenibut] the cell viability was 1.03. `COc1ccc2c(c1O)-c1c(OC)c(OC)cc3c1[C@H](C2)N(C)CC3` [(+)-Isocorydine hydrochloride] gave a cell viability of 0.9. `CCC12C=CCN3CC[C@@]4(c5ccc(OC)cc5N(C)[C@H]4[C@@](O)(C(=O)OC)[C@@H]1OC(C)=O)[C@@H]32` (stereo partly specified) [Vindoline] showed a cell viability of 1.1. Work on `N#CC(C#N)=Cc1ccc([N+](=O)[O-])c(O)c1` yielded a cell viability of 1.05. `C[C@H]1CCC/C=C/[C@@H]2C[C@H](O)C[C@H]2[C@H](O)/C=C/C(=O)O1` [Brefeldin A] was tested, and the cell viability was 0.0894. `C[C@H]1C(=O)O[C@@H]2CCN3CC=C(COC(=O)[C@](C)(O)[C@]1(C)O)[C@H]23` [Monocrotaline] gave a cell viability of 0.941. `C[N+]1([O-])[C@@H]2CC(OC(=O)[C@H](CO)c3ccccc3)C[C@H]1[C@@H]1O[C@@H]12` (stereo partly specified) [Scopolamine N-oxide HBr] gave a cell viability of 1.07. In the case of `C[C@@H]1CCC=C2C(=O)C[C@H]3OOC(C)(C)[C@H]3[C@]21C` [Nardosinone], the cell viability is reported as 0.941. Work on `COc1ccc2c(c1)[nH]c1c(C)nccc12` [Harmine] yielded a cell viability of 0.801. In the case of `Nc1ncnc2c1ccn2[C@@H]1O[C@H](CO)[C@@H](O)[C@H]1O` [Tubercidin], the cell viability is reported as 0.389. With `CC(=O)Nc1ccc(OC[C@](C)(O)C(=O)Nc2ccc([N+](=O)[O-])c(C(F)(F)F)c2)cc1` [Andarine] the cell viability was 0.917. `C[C@H](CS(C)(=O)=O)n1ccc2c(C(F)(F)F)c(C#N)ccc21` showed a cell viability of 1.09. In the case of `O=P(O)(NCCCl)NCCCl` [Palifosfamide], the cell viability is reported as 1.17. `Cc1c(N[C@@H](c2nnc(-c3ccc(C#N)cc3)o2)[C@H](C)O)ccc(C#N)c1Cl` [Testolone] showed a cell viability of 1.21. With `C[C@]12CC[C@H](O)C[C@H]1CC[C@@H]1[C@@H]2CC[C@]2(C)[C@@H](c3ccc(=O)oc3)CC[C@]12O` [Bufalin] the cell viability was 0.101. With `C[C@]12CC[C@H](O)C[C@@H]1CC[C@@H]1[C@@H]2CC[C@]2(C)C(=O)CC[C@@H]12` [Epiandrosterone] the cell viability was 0.814. With `C[C@]12CC[C@H](O)C[C@H]1CC[C@@H]1[C@@H]2CC[C@]2(C)[C@@H](c3ccc(=O)oc3)C[C@H]3O[C@]132` [Resibufogenin] the cell viability was 1.07. For `CC(=O)O[C@H]1[C@H]2O[C@]23[C@@H]2CC[C@@H]4C[C@@H](O)CC[C@]4(C)[C@H]2CC[C@]3(C)[C@H]1c1ccc(=O)oc1` [Cinobufagin], the cell viability was 0.142. `C[C@]12CC[C@H](O)C[C@H]1CC[C@@H]1[C@@H]2CC[C@]2(C)[C@@](O)(c3ccoc3)CC[C@]12O` [Rostafuroxin] was tested, and the cell viability was 0.988. `Cc1c(C(=O)Nc2cccc(C(F)(F)F)c2)cc(-c2ccccc2)n1CCCN1CCOCC1` was tested, and the cell viability was 0.946. `Cc1ccccc1-n1c(Cn2cnc3c(N)ncnc32)nc2cccc(C)c2c1=O` gave a cell viability of 1.07. `C=C1C2CC3(C1O)C1CC4C5(C)CCC(O)C4(C1N(CC)C5)C3CC2=O` (stereo unspecified) [Napellonine] was tested, and the cell viability was 0.931. Work on `CCO[C@H]1O[C@@H]2O[C@@]3(C)CC[C@H]4[C@H](C)CC[C@@H]([C@H]1C)[C@@]24OO3` [Arteether] yielded a cell viability of 0.856. Work on `CC(=O)OC(C)(C)/C=C/C(=O)[C@](C)(O)[C@H]1[C@H](O)C[C@@]2(C)[C@@H]3CC=C4[C@H](C[C@H](O)C(=O)C4(C)C)[C@]3(C)C(=O)C[C@]12C` [Cucurbitacin B] yielded a cell viability of 0.146. Work on `COc1ccc2c(c1OC)CN1CCc3cc4c(cc3C1C2)OCO4` (stereo unspecified) [Tetrahydroberberine THB] yielded a cell viability of 1.01. `CC[C@@]1(O)C(=O)OCc2c1cc1n(c2=O)Cc2cc3ccccc3nc2-1` [(S)-(+)-Camptothecin] showed a cell viability of 0.36. `CCc1c2c(nc3ccccc13)-c1cc3c(c(=O)n1C2)COC(=O)[C@]3(O)CC` [7-Ethylcamptothecin] gave a cell viability of 0.361. With `COc1ccc(/C=C/C=C2C(=O)NC(=O)NC2=O)cc1` the cell viability was 0.972. Molecule `N#C/C=C1/C=C[C@@H](O)[C@H](O)[C@H]1O[C@@H]1O[C@H](CO)[C@@H](O)[C@H](O)[C@H]1O` [Griffonin] has a cell viability of 0.984. Work on `Clc1ccc([C@]23CNC[C@H]2C3)cc1Cl` [Amitifadine hydrochloride] yielded a cell viability of 1.06. `CC(=O)O[C@H]1CC[C@H]2[C@@H]3CCC4=CC(=O)CCC4=C3C=C[C@]12C` [Trenbolone acetate] showed a cell viability of 1.15. `N#C[C@H](O[C@@H]1O[C@H](CO[C@@H]2O[C@H](CO)[C@@H](O)[C@H](O)[C@H]2O)[C@@H](O)[C@H](O)[C@H]1O)c1ccccc1` [Amygdalin] gave a cell viability of 0.879. For `N#Cc1nn(-c2c(Cl)cc(C(F)(F)F)cc2Cl)c(N)c1[S+]([O-])C(F)(F)F` (stereo unspecified) [Fipronil], the cell viability was 0.905. Molecule `CC1=C[C@H]2[C@@]3(O)[C@H](C)[C@@H](O)[C@]4(O)[C@H]([C@@H]3C=C(CO)C[C@]2(O)C1=O)C4(C)C` [Phorbol] has a cell viability of 0.999. Molecule `O=C(/C=C/c1ccccc1)OC[C@H]1O[C@@H](O[C@@H]2OC=C[C@H]3[C@H](O)[C@@H]4O[C@]4(CO)[C@@H]23)[C@H](O)[C@@H](O)[C@@H]1O` [Picroside I] has a cell viability of 1.06.
